Screening results deposited in PubChem by Broad Institute.
Hits are enriched below; roughly 6.8% of the tested compounds scored in any of these assays.
Pf Dd2 growth: inhibitors of Plasmodium falciparum Dd2 growth | P. falciparum Dd2 growth, SYBR Green, 72 h; hits give low values | activity change, % at 10 µM | actives 2.3% (n = 94,000) | AID 1159554; in the data active = activity change below about -80%; inconclusive = no clear call, values can overlap the other calls
C diff growth: C. difficile growth inhibition; Clostridium difficile clinical isolate growth, OD600, 24 h; hits give low values; growth activity, negative = inhibition, % at 16 µg/mL (by protocol); actives 0.25% (n = 86,000); AID 1259249;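 active = mean growth activity at or below -80% and every replicate also at or below -80%; inconclusive = mean at or below -80% but some replicate above -80%; inactive = mean growth activity above -80%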
T cruzi growth-1: T. cruzi proliferation inhibition | T. cruzi beta-gal in NIH3T3, GalScreen luminescence, 90 h | inhibition, % at 8.34 µM | actives 5.9% (n = 77,000);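 active = mean inhibition above about 93%, with at least 55% of replicates each passing it, limit read from the data, passing the limit was not always enough; inconclusive = only one of those two conditions holds; inactive = neither condition holds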
T cruzi growth-2: blocks T. cruzi growth in NIH3T3 host cells. actives 72% (n = 5,600). shares compounds with T cruzi growth-1. inhibition, % at 8.35 µM. T. cruzi beta-gal in NIH3T3, GalScreen luminescence, 90 h;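 active = mean replicate inhibition above about 95% and at least 55% of replicates individually reaching it, limit read from the data; inconclusive = only one of the two criteria is met; inactive = neither criterion is met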
T cruzi growth-3: blocks T. cruzi growth in NIH3T3 host cells. inhibition, % at 2.09 µM. actives 21% (n = 5,600). shares compounds with T cruzi growth-1. AID 651740. T. cruzi beta-gal in NIH3T3, GalScreen luminescence, 90 h;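 active = mean inhibition above about 95%, with at least 55% of replicates also reaching it, limit read from the data; inconclusive = meets just one of the two conditions; inactive = meets neither condition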
3T3 cytotox: cytotoxicity in mouse NIH/3T3 fibroblasts. cytotoxicity (signal decrease), % at 8.35 µM. shares compounds with T cruzi growth-1. actives 14% (n = 5,600). NIH/3T3 viability, CellTiter-Glo ATP luminescence, 90 h;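 active = mean signal decrease across replicates above about 35% based on untreated-well scatter, with enough replicates individually passing, limit read from the data; inconclusive = no rule stated though some were filed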
NIH3T3 tox 2: kills mouse NIH/3T3 fibroblasts | shares compounds with T cruzi growth-1 | inhibition, % at 24.9 µM | actives 56% (n = 5,600) | AID 651744 | NIH/3T3 viability, CellTiter-Glo ATP luminescence, 90 h;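 active = mean loss of cell viability signal at or above a set limit, and enough replicates individually reaching it; inconclusive = meets only the mean limit or only the replicate share; inactive = meets neither condition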
A number is an active result; i = inactive; ? = inconclusive; nt = not tested or not shown; ! = a repeat was not active.

SMILES	Pf Dd2 growth	C diff growth	T cruzi growth-1	T cruzi growth-2	T cruzi growth-3	3T3 cytotox	NIH3T3 tox 2
CCNC(=O)[C@@H]1[C@@H](CO)[C@@H]2Cn3c(ccc(-c4ccccc4F)c3=O)[C@@H]2N1C(C)=O	i	i	i	nt	nt	nt	nt
CN1C(=O)c2cc(NC(=O)c3cccc(Cl)c3)ccc2OC[C@@H]2O[C@H](CC(=O)NC3CCCCC3)CC[C@@H]21	i	i	100	99	i	i	60
CCCC#Cc1ccc([C@@H]2[C@H]3CN(Cc4ccncc4)CCCCN3[C@H]2CO)cc1	i	i	?	96	i	37	106
Cc1noc(C)c1S(=O)(=O)Nc1ccc2c(c1)C(=O)N([C@H](C)CO)C[C@@H](C)[C@H](CN(C)C(=O)CCCN(C)C)OCCCC[C@@H](C)O2	i	i	i	nt	nt	nt	nt
C/C=C/c1ccc(C2[C@@H]3CN(S(=O)(=O)c4ccccc4)C[C@H]2N3)cc1 (stereo partly specified)	i	i	nt	nt	nt	nt	nt
CCS(=O)(=O)N1CCCCN2[C@H](CO)[C@H](c3ccc(-c4ccc(C#N)cc4)cc3)[C@@H]2C1	i	i	i	nt	nt	nt	nt
CC(=O)Nc1ccc2c(c1)C(=O)N(C)[C@@H]1CC[C@@H](CC(=O)NCc3ccc(Cl)cc3)O[C@@H]1CO2	i	i	i	nt	nt	nt	nt
CO[C@@H]1CN(C)C(=O)c2cc(NC(=O)NC(C)C)ccc2OC[C@@H](C)N(Cc2cncnc2)C[C@H]1C	i	i	i	nt	nt	nt	nt
C[C@@H]1CN([C@H](C)CO)C(=O)c2cc(NC(=O)CCN3CCOCC3)ccc2O[C@H]1CN(C)S(=O)(=O)c1cn(C)cn1	i	i	i	nt	nt	nt	nt
COc1ccc(C(=O)Nc2ccc3c(c2)OC[C@@H](C)N(C(C)=O)C[C@H](C)[C@H](OC)CN(C)C3=O)cc1	i	i	i	nt	nt	nt	nt
C[C@@H]1CCCCO[C@@H](CN(C)S(=O)(=O)c2cccs2)[C@H](C)CN([C@@H](C)CO)C(=O)c2cc(NC(=O)CCCN(C)C)ccc2O1	i	i	i	nt	nt	nt	nt
C[C@H]1CCCCO[C@H](CN(C)C(=O)NC2CCCCC2)[C@@H](C)CN([C@@H](C)CO)C(=O)c2cc(NC(=O)Nc3ccccc3)ccc2O1	i	i	i	nt	nt	nt	nt
C[C@@H]1CN([C@@H](C)CO)S(=O)(=O)c2ccc(C#Cc3cccc(F)c3)cc2O[C@H]1CN(C)S(=O)(=O)c1ccccc1F	i	i	112	110	?	i	34
C[C@H](CO)N1C[C@H](C)[C@H](CN(C)S(C)(=O)=O)Oc2ccc(NC(=O)C3CCCCC3)cc2C1=O	i	i	i	nt	nt	nt	nt
CCC(=O)N1[C@@H]2c3ccc(C4=CCCC4)c(=O)n3C[C@@H]2[C@@H](CO)[C@@H]1C(=O)NC1CCCC1	nt	i	i	nt	nt	nt	nt
COc1ccc2c3c([nH]c2c1)[C@H](CO)N(C)CC31CN(S(=O)(=O)c2cn(C)cn2)C1	i	i	nt	nt	nt	nt	nt
COc1ccc(S(=O)(=O)N2CCCCN3[C@H](C2)[C@H](c2ccc(C4=CCCCC4)cc2)[C@@H]3CO)cc1	i	i	117	?	i	i	27
CO[C@@H]1CN(C)C(=O)c2ccc(NC(=O)c3cccc(Oc4ccccc4)c3)cc2OC[C@H](C)NC[C@H]1C	i	i	i	nt	nt	nt	nt
C[C@H](CO)N1C[C@H](C)[C@@H](CN(C)C(=O)Nc2ccccc2C(F)(F)F)OCc2ccccc2-c2c(n(C)c3ccccc23)C1=O	i	i	nt	nt	nt	nt	nt
COc1ccccc1S(=O)(=O)Nc1ccc2c(c1)C(=O)N(C)C[C@H](OC)[C@@H](C)CN[C@@H](C)CO2	i	nt	i	nt	nt	nt	nt
COc1cccc(C#Cc2ccc3c(c2)O[C@H](CN(C)S(=O)(=O)c2ccccc2F)[C@H](C)CN([C@@H](C)CO)S3(=O)=O)c1	i	i	125	109	104	i	i
C[C@@H]1CN([C@H](C)CO)C(=O)c2c(c3ccccc3n2C)-c2ccccc2CO[C@H]1CN(C)S(=O)(=O)c1cccs1	i	i	i	nt	nt	nt	nt
C[C@@H]1CN([C@@H](C)CO)C(=O)c2cc(NC(=O)c3ccccc3)ccc2O[C@@H](C)CCCCO[C@H]1CN(C)Cc1ccncc1	i	i	101	109	i	i	i
CC(=O)NC[C@@H]1[C@H](c2ccc(-c3ccccc3F)cc2)[C@@H](CO)N1C(=O)C1CC1	i	i	i	nt	nt	nt	nt
COc1ccc(-c2ccc3c(c2)O[C@@H](CN(C)C(=O)Nc2ccccc2F)[C@H](C)CN([C@@H](C)CO)S3(=O)=O)cc1	i	i	i	nt	nt	nt	nt
SMILES	Pf Dd2 growth	C diff growth	T cruzi growth-1	T cruzi growth-2	T cruzi growth-3	3T3 cytotox	NIH3T3 tox 2
Cc1ccccc1S(=O)(=O)N(C)C[C@@H]1OCc2cnnn2CCCC(=O)N([C@@H](C)CO)C[C@@H]1C	i	i	?	i	i	i	i
C[C@@H]1CN([C@H](C)CO)C(=O)c2cccc(NC(=O)CCCCCC(=O)Nc3ccccc3N)c2O[C@@H]1CN(C)C	i	i	nt	nt	nt	nt	nt
O=C(O)C[C@@H]1C[C@H]2c3cc(NC(=O)Nc4ccc(F)cc4)ccc3O[C@H]2[C@H](CO)O1	i	i	i	nt	nt	nt	nt
Cc1ccc(-c2ccc([C@H]3[C@@H](CO)N4CCCCN(C(=O)Nc5ccccc5)C[C@@H]34)cc2)cc1	i	i	118	106	i	i	78
N#C[C@H]1[C@@H](c2ccc(C#Cc3ccccc3F)cc2)[C@H](CO)N1C(=O)c1cccnc1	i	i	i	nt	nt	nt	nt
Cc1ccc(S(=O)(=O)Nc2ccc3c(c2)C(=O)N([C@@H](C)CO)C[C@@H](C)[C@H](CN(C)S(=O)(=O)c2ccc(F)cc2)OCCCC[C@@H](C)O3)cc1	i	i	103	106	i	i	i
Cc1ccccc1-c1ccc(C2[C@H]3CNC[C@@H]2N3C(=O)Nc2ccc(F)cc2)cc1 (stereo partly specified)	i	i	nt	nt	nt	nt	nt
CCCC#Cc1ccc2c(c1)O[C@@H](CN(C)Cc1cccnc1)[C@H](C)CN([C@@H](C)CO)S2(=O)=O	i	i	122	99	i	55	107
CCCC#Cc1ccc2c(c1)O[C@H](CN(C)Cc1ccccc1)[C@@H](C)CN([C@@H](C)CO)S2(=O)=O	i	nt	nt	nt	nt	nt	nt
C[C@@H]1CN([C@H](C)CO)C(=O)c2cc(C#CCC3CCCC3)cnc2O[C@H]1CN(C)C(=O)CN(C)C	i	i	nt	nt	nt	nt	nt
Cc1noc(C)c1S(=O)(=O)Nc1ccc2c(c1)C(=O)N([C@@H](C)CO)C[C@H](C)[C@H](CN(C)C(=O)Nc1ccc(F)cc1)OCCCC[C@H](C)O2	i	i	i	nt	nt	nt	nt
C[C@@H]1CN([C@@H](C)CO)C(=O)Cc2cc(NC(=O)CCCCCC(=O)Nc3ccccc3N)ccc2O[C@@H]1CN(C)Cc1ccc(Cl)c(Cl)c1	i	i	i	nt	nt	nt	nt
C[C@H]1CN([C@@H](C)CO)C(=O)c2cc(NS(=O)(=O)c3ccc(F)cc3)ccc2O[C@@H]1CN(C)Cc1ccc(C(F)(F)F)cc1	i	i	i	nt	nt	nt	nt
C[C@@H]1CN([C@H](C)CO)C(=O)CCCn2cc(nn2)CO[C@@H]1CN(C)C(=O)CCC(F)(F)F	i	i	?	i	i	i	i
Cc1ccc(S(=O)(=O)N(C)C[C@H]2Oc3ccc(NS(=O)(=O)c4c(C)noc4C)cc3CC(=O)N([C@@H](C)CO)C[C@@H]2C)cc1	i	i	i	nt	nt	nt	nt
